GDH-TPI counter-1: inhibits GDH-TPI coupling enzymes, artifact for Mtb FBA screen | GDH-TPI coupled enzyme counterscreen, NADH absorbance | hit rate 1.2% among 360,000 | inhibition, % at 4.8 µM; in the data active means inhibition above about 30%
Rv3671c protease: Rv3671c (M. tuberculosis) protease inhibition; P9WHR9; inhibition, % at 5.96 µM; hit rate 0.048% among 320,000; in the data active means inhibition above about 38%;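 further: extracellular domain of Rv3671c used as enzyme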
FBA Mtb inh: Mtb fructose-bisphosphate aldolase inhibition; P9WQA3; purified M. tuberculosis FBA, fluorescence read-out; inhibition, % at 1 µM; hit rate 2.3% among 360,000
Target sequence (P9WQA3 whole entry, looked up): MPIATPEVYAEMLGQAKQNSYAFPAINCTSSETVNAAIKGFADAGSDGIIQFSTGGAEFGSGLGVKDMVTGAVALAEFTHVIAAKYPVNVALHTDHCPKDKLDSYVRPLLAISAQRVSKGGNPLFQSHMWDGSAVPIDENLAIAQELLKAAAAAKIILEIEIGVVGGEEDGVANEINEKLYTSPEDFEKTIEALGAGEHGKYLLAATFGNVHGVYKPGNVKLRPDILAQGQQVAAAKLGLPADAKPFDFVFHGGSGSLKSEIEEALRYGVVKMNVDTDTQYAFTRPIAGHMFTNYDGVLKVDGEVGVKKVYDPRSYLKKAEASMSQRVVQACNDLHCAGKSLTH
RecA splice inh: blocks M. tuberculosis RecA intein splicing; P9WHJ3; AID 2221; cell-free RecA intein splicing, fluorescence; inhibition, % (concentration not given with the values); hit rate 0.75% among 290,000; in the data active means inhibition above about 30%
UGM FP inh: inhibitors of M. tuberculosis UDP-galactopyranose mutase | AID 504406 | hit rate 0.06% among 320,000 | inhibition, % at 10 µM | P9WIQ1 | purified UGM, fluorescence polarization probe displacement; in the data active means inhibition above about 10%, passing the limit was not always enough
BH1578 lux ind: induces V. cholerae light production without autoinducers | AID 588436 | V. cholerae BH1578 lux reporter, luminescence, 6 h | activation, % at 18.7 µM | hit rate 0.16% among 350,000; in the data active means activation mostly above about 9.7%, no sharp cut-off
Mtb FBA inh conf: Mtb FBA inhibition, confirmed; purified M. tuberculosis FBA, fluorescence read-out; hit rate 78% among 5,600; shares compounds with FBA Mtb inh; inhibition, % at 1 µM; AID 651616
GDH-TPI counter-2: GDH-TPI inhibition counter-screen for FBA inhibitors. shares compounds with FBA Mtb inh. GDH-TPI coupled enzyme counterscreen, fluorescence. inhibition, % at 1 µM. hit rate 81% among 5,600. AID 652141; in the data active means inhibition above about 10%
GDH-TPI dose: counter-screen for M. tuberculosis FBA inhibitors: GDH-TPI dose response. hit rate 79% among 170. shares compounds with FBA Mtb inh. AID 652145. IC50, µM. GDH-TPI coupled enzyme assay, fluorescence, artifact counterscreen; call rule not given here
A number is an active result; – = inactive; · = no result shown; + = active, no number. Rows were chosen to be rich in hits. Some 4.1% of all compounds tested hit in one or more screens of this group. Unless noted, no stated cut-off is given here; in the data, active means inhibition above about 27%; inactive means the rest.

SMILES	GDH-TPI counter-1	Rv3671c protease	FBA Mtb inh	RecA splice inh	UGM FP inh	BH1578 lux ind	Mtb FBA inh conf	GDH-TPI counter-2	others
Cc1cc(C)c2c(N)c(C(=O)Nc3ccccc3Br)sc2n1	–	–	42.4	–	–	–	152.3	117.0
CCCCCCSc1ccc(-c2nc3ccccn3c2NCCCC)cc1	–	–	45	–	–	–	+	+
Cc1cccc(NS(=O)(=O)c2ccccc2)n1	–	–	29	–	–	–	69	59
Nc1c(C(=O)NCc2ccco2)c2nc3ccccc3nc2n1CCc1ccccc1	–	·	72.3	–	·	–	86.8	72.2
Cn1nc([N+](=O)[O-])nc1Sc1cccc2cccnc12	–	–	–	–	–	–	·	·
CC(C)C1NC(C(=O)O)Cc2c1[nH]c1ccccc21 (stereo unspecified)	–	–	44.7	–	–	–	163.5	141.5
Cn1nccc1-c1ccc(C(=O)NCc2ccc(Cl)cc2)c2occc12	–	·	–	·	·	–	·	·
S=c1[nH]nc(-c2cccs2)n1Cc1ccccc1	–	–	28.0	–	–	–	86.1	59.4
O=C(CSc1nc(-c2ccco2)cc(C(F)(F)F)n1)Nc1ccc2c(c1)OCO2	–	–	–	–	–	–	·	·
COc1ccc(CCNC(=O)C2CCN(C(=O)c3ccccc3C)CC2)cc1	–	–	49	–	–	–	–	–
COc1cc(OC)c(OC)cc1/C=N/NC(=S)NCCN1CCOCC1	–	–	–	–	–	–	·	·
COc1ccc2oc(C(=O)OCC(=O)Nc3cc(S(=O)(=O)N4CCOCC4)ccc3C)c(C)c2c1	–	–	31.9	–	–	–	–	–
Cn1c(/C=N/n2cnnc2)nc2ccccc21	37	–	45	–	–	–	–	–
Cc1cc(C(F)(F)F)c2c(=O)[nH]c(=O)n(Cc3ccccc3)c2n1	–	–	–	–	–	·	·	·
O=C1c2ccccc2NC(c2ccc(F)cc2)N1Cc1ccco1 (stereo unspecified)	–	–	49	–	–	–	85	61
O=C(NC1CCCCC1)c1ccc2[nH]c(=O)c(=O)[nH]c2c1	–	–	41	–	–	–	–	–	GDH-TPI dose=4.3
Cc1ccc(NC(=O)C2CC(O)CN2C(=O)OCc2ccccc2)cc1C (stereo unspecified)	–	·	–	–	·	–	·	·
O=C(/C=C/c1ccco1)NCC(=O)N/N=C/c1ccccc1[N+](=O)[O-]	–	–	–	–	–	·	·	·
COC(=O)[C@]1(Cc2ccccc2)N[C@H](CN(C)C(=O)Nc2ccc(Cl)cc2)[C@@H]2C(=O)N(C)C(=O)[C@@H]21	–	–	–	·	·	–	·	·
O=c1cc(CSc2nc3ccccc3c(=O)[nH]2)c2ccc(O)cc2o1	–	·	28	–	·	–	102	75
O=C(COC(=O)c1ccc(O)cc1)Nc1cc(S(=O)(=O)N2CCOCC2)ccc1Cl	–	–	–	·	–	–	·	·
O=C(NCCNC(=O)c1ccco1)c1ccco1	–	–	–	–	–	–	·	·
CC(C)(C)[C@@H]1COC(=O)[C@H](Cc2ccc(F)cc2)C/C=C\C[C@@H](CC(=O)N(CCO)Cc2ccccc2)C(=O)N1	–	–	–	·	–	–	·	·
CC(C)c1cc(Cn2c3ccccc3c(=O)n2C(C)C)on1	·	·	102.9	·	·	·	+	+
CN(C)c1nc(-c2ccccc2)c2cnn(Cc3ccccc3)c2n1	–	–	43.6	–	–	–	121.1	111.9
COCCCNC(=O)Cn1cnc2sc(C)c(S(=O)(=O)N3CCN(c4ncccn4)CC3)c2c1=O	–	–	27	–	–	–	+	+
CCOCCCn1c(=NC(=O)c2ccc(OC)c(OC)c2)c(C#N)cc2c(=O)n3cccc(C)c3nc21	·	–	·	–	–	·	·	·
O=C(COc1ccc2ccc(=O)oc2c1)Nc1ccc(N2CCCCC2)cc1	–	–	41	·	–	–	+	152

Screening data as filed in PubChem.
